# BCR signal inh – chronic active BCR signaling inhibition; ABC-DLBCL IkBa-CBG/CBR reporter, luminescence ratio, 4 h; Potency, µM (doses to about 46.1 µM), most hits filed as inhibitors; 340,000 tested, 0.05% active; active = well fitted inhibition curve with a large enough effect in the signal ratio, with a control signal flat, not every such curve was filed as active; inconclusive = small, poorly fitted or top-dose-only effect, or effect the other way, or a change in a side signal; the % refers to the signal ratio
#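 TMD8 human ABC-DLBCL cells with doxycycline-inducible IκBα–green luciferase fusion and unfused red luciferase, in 0.5% FBS medium; compounds up to 46 uM, 4 h at 37C. Green/red luminescence ratio, filter-overlap corrected, fitted to concentration-response curves.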
# Giardia killer – Giardia lamblia killing; 340,000 tested, 0.15% active; Giardia lamblia trophozoite viability; activity change, % at 7.66 µM, hits read low; in the data active = activity change below about -80%; inconclusive = between about -30% and that limit;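 also: parasites exposed to compound for two days anaerobically before the ATP read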
#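 Luminescence from cellular ATP indicates surviving trophozoites (100 cells/well) following 48 hrs anaerobic compound treatment at 37 deg C; signal develops 15-30 min at room temperature.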
# MCF10A rereplic – induces DNA re-replication in MCF 10a normal breast cells | MCF 10A DNA re-replication, Hoechst nuclear intensity, 48 h | Potency, µM (highest dose often 46.1 µM), most hits filed as activators | 350,000 tested, 2.9% active; also: nearly all actives have a fitted effect of over 50% in size
# SW480 rerep – DNA re-replication induction in SW480 cells. Potency, µM (doses to about 46.1 µM), usual class: activators. SW480 DNA re-replication, Hoechst DNA content imaging, 48 h. 340,000 tested, 1.8% active; also: nearly all actives have a fitted effect of over 55% in size
#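 First, 250 cells per well were seeded. Next, compound or vehicle (23 nL) was pinned in, plates sat 48 hr at 37 C. Finally Hoechst was added for 40 min before fluorescence scanning.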
# RORg inh – inhibitors of mouse ROR gamma transcriptional activity. 310,000 tested, 5.4% active. AID 2551. P51450. Drosophila S2 Gal4-RORgamma UAS-luciferase reporter, 20 h. Potency, µM (highest dose often 53.6 µM), usual class: inhibitors; also: nearly all actives have a fitted effect of over 60% in size
# Target sequence (P51450 whole entry, looked up, the tested form may be a part): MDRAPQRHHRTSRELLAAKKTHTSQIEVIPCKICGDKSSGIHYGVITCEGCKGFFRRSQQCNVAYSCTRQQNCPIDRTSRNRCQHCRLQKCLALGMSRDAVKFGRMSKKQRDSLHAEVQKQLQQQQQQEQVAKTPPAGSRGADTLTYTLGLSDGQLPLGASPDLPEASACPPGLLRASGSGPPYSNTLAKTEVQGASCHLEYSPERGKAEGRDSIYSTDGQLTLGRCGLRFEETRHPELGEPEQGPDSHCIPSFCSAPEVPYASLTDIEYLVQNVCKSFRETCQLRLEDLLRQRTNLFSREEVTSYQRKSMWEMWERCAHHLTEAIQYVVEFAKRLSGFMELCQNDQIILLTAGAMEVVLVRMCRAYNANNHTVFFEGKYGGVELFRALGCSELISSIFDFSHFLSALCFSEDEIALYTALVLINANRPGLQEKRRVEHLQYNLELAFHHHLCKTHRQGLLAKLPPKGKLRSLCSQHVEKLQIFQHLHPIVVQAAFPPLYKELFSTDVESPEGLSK
#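 Drosophila S2 cells stably expressing Gal4-DBD/mouse RORγ fusion under metallothionein promoter plus UAS-luciferase; compound 1 h, then 700 uM CuSO4 induction for 20 h at ambient temperature; inhibition read as reduced luminescence.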
# VP16 counter – counter-screen for ROR gamma inhibitors: Gal4-VP16 reporter; Drosophila S2 Gal4-VP16 UAS-luciferase, luminescence, 20 h; Potency, µM (series often up to 53.6 µM), usual class: inhibitors; 310,000 tested, 3.5% active; AID 2546;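 also: Gal4-VP16 expression switched on by copper sulfate through the metallothionein promoter; nearly all actives have a fitted effect of over 50% in size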
# Numbers stand for hits; - = inactive; ? = inconclusive; . = no result given; [ ] = dose if it differs, or a comment. Only some compounds are listed: those with a hit (about 8.3% of all), similar ones and a draw of the others. Unless noted, calls follow the shape of the dose curve; as a rule, active = well fitted curve in the direction sought with a large enough effect; inconclusive = small, poorly fitted or top-dose-only effect, or another doubt; inactive = no such curve, though single readings can be large; an effect the other way counts as inactive or inconclusive.
SMILES,BCR signal inh,Giardia killer,MCF10A rereplic,SW480 rerep,RORg inh,VP16 counter
O=C(Oc1cccc2cccnc12)c1cccc(-n2cnnn2)c1,-,-,-,-,-,-
COC(=O)N1C(=O)[C@@](c2ccc(OC)cc2)(C(C)C)N1C(=O)OC,?,-,?,21µM,-,-
CC(=O)Nc1ncnc2c1c(-c1ccc(Cl)cc1)nn2C(C)(C)C,?,-,?,-,?,-
O=C(/C=C/c1cccs1)Nc1nncs1,?,-,-,-,-,-
CCCC(=O)C1=C(c2ccc(C)cc2)N(C(=O)CCC)n2cnnc2S1,20µM,.,.,.,.,.
COc1ccccc1OCCCCn1c(C(C)O)nc2ccccc21 (configuration not stated),-,-,-,-,.,.
COc1cc(CCC(=O)OCC(=O)Nc2sccc2C(N)=O)cc(OC)c1OC,-,-,-,16.4µM,.,.
CC1CCCN(C2=NC(=O)/C(=C/c3cn(-c4ccccc4)nc3-c3cccc(S(=O)(=O)N(C)C)c3)S2)C1 (configuration not stated),-,-,?,-,-,-
O=C(NCCc1ccc(F)cc1)c1cc([N+](=O)[O-])ccc1N1CCOCC1,-,-,-,-,.,.
COc1cc(/C=N/NC(=S)Nc2cccc(C(=O)O)c2)ccc1O,?,-,-,.,?,-
S=C(NC1CCCC1)N1CCN(c2ccc(Cl)cc2)CC1,-,-,-,-,-,-[10 µM]
COCc1ccc(CN2CCC(C(=O)Nc3cccc(-c4cscn4)c3)CC2)o1,-,?,-,-,-,?
Cc1ccc(S(=O)(=O)Cc2ccc(C(=O)N3CCCCCC3)o2)cc1,?,-,-,?,-,-
COc1ccc2[nH]cc(C(=O)CCl)c2c1,?,-,21µM,?,7.9µM,6.3µM
COc1ccc(C2=CC(=O)CC(C)(C)C2)cc1OC,-,-,-,-,.,.
COc1ccc(Cc2nnc(NC(=O)c3cc(OC)cc(OC)c3)s2)cc1,?,-,13µM,-,-,-
NNc1nc(N)c2c(n1)-c1ccccc1CC21CCCC1,?,-,?,?,17.8µM,?
CC1C(=O)N2CCCc3cc(NC(=O)c4ccccc4F)cc1c32 (configuration not stated),?,-,-,-,.,.
CC1CCc2nc(NC(=O)c3ccc(S(=O)(=O)N4CCCc5ccccc54)cc3)sc2C1 (configuration not stated),-,-,-,-,6.3µM,-
Cc1ccc2nc(C)cc(N/N=C/c3ccccc3O)c2c1,-,-,-,-,5.62µM,7.94µM
CCOc1cc(NC(=S)NCC2CCCO2)c(OCC)cc1NC(=O)c1cccc(C)c1 (configuration not stated),-,-,?,-,4.47µM,11.2µM
CCOC(=O)c1cnc(-n2nc(C)cc2C)nc1NCc1ccccc1,-,-,20.6µM,?,1.41µM,2.51µM
CCOc1cccc(C(=O)Nc2cccc(C(=O)NCC(C)C)c2)c1,?,-,-,-,-,-
COc1ccc(C(CNC(=O)CCNS(=O)(=O)c2ccc(C)cc2)N2CCOCC2)cc1 (configuration not stated),-,-,-,5.2µM,.,.
Cc1nn(-c2ccccc2)c2nc(-c3cccs3)cc(C(=O)NN)c12,-,-,-,-,-,-
SMILES,BCR signal inh,Giardia killer,MCF10A rereplic,SW480 rerep,RORg inh,VP16 counter
CCC(=O)NC(c1ccc(C)cc1)c1ccc2cccnc2c1O (configuration not stated),?,-,?,0.82µM,2.24µM,2.82µM
CCCN1CC=C2C(C#N)=C(N)C(C#N)(C#N)C(c3cccc(OC)c3OC)C2C1 (configuration not stated),-,-,-,-,-,-
CCOc1ccc(NC(=O)c2sccc2-n2cccc2)cc1,-,-,-,-,-,-
Cc1cccc(Nc2nc(-c3ccc4c(c3)OCCO4)cs2)c1,-,-,14µM,7.3µM,-,-
CN(C)C=Nc1ncc2c3ccccc3n(CCN(C)C)c2c1C#N,?,-,?,?,-,?
COc1cc(C2C(C(=O)/C=C/c3ccccc3)=C(O)C(=O)N2c2ccccn2)ccc1O (configuration not stated),-,-,?,?,-,-
COc1ccc(S(=O)(=O)NCC(c2ccco2)N2CCN(c3ccc(F)cc3)CC2)cc1C (configuration not stated),-,.,.,.,.,.
COc1cccc(-c2nn(-c3ccccc3)cc2CN(C)C(C)c2ccncn2)c1 (configuration not stated),-,?,-,-,?,-
O=C1C=C(NCCO)C(=O)c2cnccc21,.,.,.,.,3.55µM,6.31µM
Cc1cccn2c(=O)c3cc(C#N)c(=N)n(CCCN4CCOCC4)c3nc12,.,-,?,4.1µM,.,.
O=C(Nc1ccc(CN2CCOCC2)cc1)c1cc2ccccn2n1,?,-,-,-,10µM,20µM
COc1ccc(-c2ccc(NC(=O)c3ccco3)cc2)nn1,?,-93,-,?,.,.
CCn1nc(NC(=O)C(C)C)c2cc3cccc(C)c3nc21,-,-,?,8.2µM,-,-
CCCC[C@H](O)c1ccccc1,.,.,-,-,-,-
Cc1csc(SCC(=O)c2c(N)n(CC(C)C)c(=O)n(C)c2=O)n1,-,-,-,-,-,-
C=CCSc1nnc(-c2sc(-c3ccccc3)nc2C)n1C,-,-,-,-,-,-
Cc1cc(SCC(=O)c2cccs2)n2nc(C)c(-c3ccc(Cl)cc3)c2n1,?,-,?,-,1µM,?
Cc1cccc(C(=O)N2CCc3cc(-c4nc(NC(=O)CN5CCCC5)sc4C)ccc32)c1,-,-,18µM,?,-,-
COc1ccccc1-c1nc(SCC(=O)N(C)c2ccccc2)c2c(=O)n(C)c(=O)n(C)c2n1,-,-,-,-,-,-
Cc1cc(O)cc(O)c1C(=O)OC1(C)C(=O)C=C2C=C(/C=C/C(=O)O)OC=C2C1=O (configuration not stated),.,.,.,.,-,-
CC(C)(C)OC(=O)N1CCC(C(=O)N[C@H](C(=O)O)c2ccccc2)(c2ccccc2)CC1,-,-,-,-,-,-
C/C(=N/NC(=O)c1nnn(-c2nonc2N)c1COc1ccccc1)c1ccc(O)cc1,-,-,-,-,-,-
CCOc1ccc(C(=O)Nc2cccc3ncccc23)cc1Br,-,-,0.58µM,-,-,-
O=C(CN1C(=O)S/C(=C/C=C/c2ccccc2)C1=O)Nc1ccc(C(=O)O)cc1,-,-,?,-,-,-
C=CCN(CC=C)S(=O)(=O)c1ccc(NC(=S)NC(=O)c2ccco2)cc1,-,-,-,-,-,?
SMILES,BCR signal inh,Giardia killer,MCF10A rereplic,SW480 rerep,RORg inh,VP16 counter
c1ccc2c(c1)CC1(CCCC1)n1nnnc1-2,?,-,-,-,0.71µM,-
O=C(NC(=S)NCc1cccnc1)c1ccccc1F,-,-,-,-,-,-
CCOC(=O)C(Sc1cc(-c2ccccc2)nc2ncnn12)C(C)=O (configuration not stated),?,-,-,-,0.63µM,2.8µM
COc1ccc(-n2ncc3c(NC(C)C)ncnc32)cc1,?,?,-,-,11µM,?
CCOc1ccc(NC(=O)CCC(=O)c2ccc(Br)cc2)cc1,-,-,-,0.65µM,-,-
CC1CCN(C2=NC(=O)/C(=C/c3cn(-c4ccccc4)nc3-c3cccc(S(=O)(=O)N(C)C)c3)S2)CC1,-,-,-,21µM,-,-
CCOC(=O)c1cnc2ccc(OCC)cc2c1NCc1ccccc1,?,-,20.6µM,-,2.82µM,5.01µM
Cn1nc(C(=O)OCC(=O)NC2CCS(=O)(=O)C2)c2ccccc2c1=O (configuration not stated),-,-,-,-,-,-
CCOc1cc(/C=N/NC(=S)Nc2ccccc2C(F)(F)F)ccc1OCC(=O)N1CCOCC1,?,-,-,-,1.41µM,1.41µM
COc1ccc(Cn2c(=S)[nH]c3cc(C(=O)N4CCN(c5ccccc5)CC4)ccc3c2=O)cc1,-,-,-,-,?,-

# Compound activity from PubChem BioAssay.
